# This is a sample that favours compounds with a hit; in the whole collection about 0.81% have one here.
# TRHR enhancer-1 = qHTS for Small Molecule Agonists and Allosteric Enhancers of Human TRH Receptor: Primary Screen for Enhancers | TRHR cells, fluo-8 calcium fluorescence, EC20 TRH enhancement | 360,000 tested, 0.66% active | enhancement, % at 2 µM; in the data active means enhancement above about 30%
#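 Enhancer read-out: after compound pinning and an initial kinetic agonist-mode read, an EC20 of TRH (10 nM final) was injected and fluo-8 calcium signal (Ex 480/Em 530) followed at 1 s/cycle for 100 cycles in TRHR-expressing cells.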
# TRHR agonist-1 = qHTS for Small Molecule Agonists and Allosteric Enhancers of Human TRH Receptor: Primary Screen for Agonists. Thyrotropin-releasing hormone receptor (Homo sapiens), P34981. activation, % at 2 µM. 360,000 tested, 0.18% active. TRHR cells, calcium flux fluo-8, FDSS agonist mode. AID 493084, 2011; in the data active means activation above about 30%
#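 Agonist-mode FDSS calcium read (Ex 480/Em 530, 1 s cycles) in 1536-well TRHR cells with fluo-8 dye, after 10-cycle baseline and 23 nL compound addition; TRH at EC20 (10 nM final) added afterwards for the enhancer phase.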
# TRPML1 ag = qHTS for Agonists of the Human Mucolipin Transient Receptor Potential 1 (TRPML1); 410,000 tested, 0.12% active; activation, % (no concentration beside the values); TRPML1-expressing cells, Ca2+ dye fluorescence, FDSS; in the data active means activation above about 50%; inconclusive means mostly about 30% to 49%
# Target sequence (Q9GZU1 whole entry, looked up): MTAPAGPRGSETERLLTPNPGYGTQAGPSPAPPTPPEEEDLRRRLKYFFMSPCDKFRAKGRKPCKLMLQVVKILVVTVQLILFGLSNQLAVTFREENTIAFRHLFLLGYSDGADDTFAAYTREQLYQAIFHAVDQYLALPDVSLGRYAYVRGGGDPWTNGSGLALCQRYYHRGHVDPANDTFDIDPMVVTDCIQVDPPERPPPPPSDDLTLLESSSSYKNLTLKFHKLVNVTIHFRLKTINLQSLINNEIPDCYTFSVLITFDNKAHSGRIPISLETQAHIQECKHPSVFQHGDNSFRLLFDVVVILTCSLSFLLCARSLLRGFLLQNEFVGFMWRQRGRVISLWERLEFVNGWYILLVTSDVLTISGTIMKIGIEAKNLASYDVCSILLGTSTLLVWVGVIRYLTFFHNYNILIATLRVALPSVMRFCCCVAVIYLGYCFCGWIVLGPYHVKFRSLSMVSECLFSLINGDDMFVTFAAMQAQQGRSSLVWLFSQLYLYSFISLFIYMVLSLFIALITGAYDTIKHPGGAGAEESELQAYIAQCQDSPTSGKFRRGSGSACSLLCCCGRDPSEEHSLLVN
#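 Cells: TRPML1-DL, 1X Tet inducer, ~16 h at 37 degrees C/5% CO2. Dye: ABD Ca8 no-wash + quencher, 45-90 min RT. Read: 10 s baseline, compound add, 110 s agonist phase; 54-4 EC80 (4uM final), 110 s antagonist phase.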
# TRPML1 inh = qHTS for Inhibitors of the Human Mucolipin Transient Receptor Potential 1 (TRPML1); Mucolipin-1 (Homo sapiens), Q9GZU1; TRPML1-inducible cells, Ca2+ dye fluorescence, FDSS; hits give low values; inhibition of EC80 agonist-evoked calcium signal; activity change, negative = inhibition, % (test concentration not listed); 390,000 tested, 0.02% active; in the data active means activity change below about -50%; inconclusive means between about -30% and that limit;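 further: stimulus is agonist 54-4 at its EC80 concentration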
#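 Tet-induced TRPML1-DL cells loaded with Ca8 no-wash calcium dye were read kinetically on FDSS. Compound addition was followed by EC80 agonist 54-4 (4 uM final); inhibition was read over 110 s.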
# TRHR enhancer-2 = qHTS for Small Molecule Agonists and Allosteric Enhancers of Human TRH Receptor: Confirmation Screen for Enhancers; activity change, negative = inhibition, % at 46.1 µM; AID 493076, 2011; 970 tested, under 10 active; TRH receptor cell assay, enhancer confirmation qHTS; shares compounds with TRHR enhancer-1;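 further: compound effect scored on response to added TRH at EC20 of 10 nM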
# TRHR agonist-2 = qHTS for Small Molecule Agonists and Allosteric Enhancers of Human TRH Receptor: Confirmation Screen for Agonists. shares compounds with TRHR enhancer-1. TRHR-expressing cells, agonist activation read-out. Potency, µM (titrated, usually from 46.1 µM), actives largely listed as activators. 970 tested, 8% active. AID 493078, 2011; further: nearly all actives have a fitted effect of over 75% in size
# A number is an active result; 0 = inactive; ? = inconclusive; - = no result shown. Unless noted, the call rests on the fitted dose curve; in most records, active means well fitted curve in the direction sought with a large enough effect; inconclusive means small, poorly fitted or top-dose-only effect, or another doubt; inactive means no such curve, though single readings can be large; an effect the other way counts as inactive or inconclusive.
SMILES,TRHR enhancer-1,TRHR agonist-1,TRPML1 ag,TRPML1 inh,TRHR enhancer-2,TRHR agonist-2
Cc1cc(C(=O)NCCN2CCOCC2)ccc1[N+](=O)[O-],44.8,0,0,0,0,0
Cn1nc(C(=O)Nc2nc3ccc(S(C)(=O)=O)cc3s2)ccc1=O,45,0,0,0,0,0
COC1=C/C(=C/c2c(N)n3nc(CC(=O)N4CCCC4)sc3nc2=O)C=CC1=O,0,0,0,0,-,-
Cc1cccc(C(=O)N/N=C/c2cc(Br)c(Br)o2)c1,54,0,0,0,0,0
CSC1=N/C(=C\c2ccc(C)cc2)C(=O)S1,0,0,0,0,-,-
CCc1noc(C)c1C(=O)Nc1nc2c(C)cccc2s1,56,0,0,0,0,0
O=C(CCCn1c(=S)[nH]c2cc3c(cc2c1=O)OCO3)NCc1ccccc1Cl,46,0,0,0,0,0
Cc1ccccc1NC(=O)c1ccccc1OCC(=O)Nc1ccc(Br)cc1,-,-,0,-,-,-
CCOc1ccc(OCCC(=O)N(CC)CC(=O)Nc2ccccc2OC)cc1,-,-,0,0,-,-
Clc1ccc(CNc2ncccn2)cc1,0,0,0,0,-,-
NC(=O)CC(NC(=O)Cc1ccc(Br)cc1)c1ccc(N2CCC(Br)CC2)c([N+](=O)[O-])c1 (stereo not given),51.7,0,0,0,0,0
Cc1cccc(Cn2cnc3c(cnn3C(C)(C)C)c2=O)c1,-,-,0,0,-,-
O=C1c2ccccc2C(=O)N1c1nc(-c2ccc(F)cc2)cs1,-,-,0,-,-,-
Nc1c(Br)cc(/C=C2\C=Cc3ccccc32)cc1Br,-,-,0,-,-,-
Cc1ccc2cc(CN(CC(C)C)C(=O)C3CCCO3)c(=O)[nH]c2c1 (stereo not given),0,0,0,0,-,-
Cc1cccc(C)c1NC(=O)COC(=O)c1ccccc1Nc1ccccc1,0,34.9,0,0,0,0
CC(=O)Nc1ccc(S(=O)(=O)Nc2cc(C)cn(Cc3ccccc3)c2=O)cc1,0,0,0,0,-,-
NS(=O)(=O)c1ccc(CCNC(=O)C2CCC(Cn3c(=S)[nH]c4ccccc4c3=O)CC2)cc1 (stereo not given),41.0,0,0,0,0,0
Cc1ccc2nc(CSc3nnc4ccccn34)cc(=O)n2c1,51,0,0,0,0,0
Fc1ccc(/C=C/c2ccc3ccccc3n2)cc1,-,-,0,-,-,-
COc1ccc2[nH]c(C(O)C(O)c3nc4c(OC)c(OC)ccc4[nH]3)nc2c1OC (stereo not given),-,-,0,-,-,-
N=C1/C(=C\c2coc3ccc(O)cc3c2=O)C(=O)N=C2SC=CN12,0,59.4,?,0,0,9.2µM
CCCn1nnnc1SCC(=O)NC1CCCC1,0,0,0,0,-,-
Nc1ccc(/C=C/c2cc(Cl)nc3ccccc23)cc1,-,-,0,-,-,-
CCOc1ccccc1NC(=O)NC1CC2CCCC(C1)N2Cc1nnnn1CCc1ccccc1 (stereo not given),0,61,0,0,0,0
SMILES,TRHR enhancer-1,TRHR agonist-1,TRPML1 ag,TRPML1 inh,TRHR enhancer-2,TRHR agonist-2
COc1ccc(C(=O)NCc2nnnn2-c2ccc(C)c(C)c2)cc1,68,0,0,0,0,0
O=[N+]([O-])c1ccccc1/C=C/c1ccnc2ccccc12,-,-,0,-,-,-
Cc1nc2ccccc2nc1-c1csc(-c2ccccc2)n1,-,-,0,-,-,-
O=c1oc2cc(O)ccc2cc1S(=O)(=O)c1ccccc1,0,0,0,0,-,-
Ic1ccc(/C=C2\C=Cc3ccccc32)cc1,-,-,0,-,-,-
O=S(=O)(NC1CCCC(NS(=O)(=O)c2c(F)cccc2F)C1)c1ccc2c(c1)OCCO2 (stereo not given),0,0,-,-,-,-
CCOc1ccccc1NC(=O)C1CC(=O)n2ncnc2N1 (stereo not given),48,0,0,0,0,0
COc1ccc(Br)cc1C1NC(c2ccc3c(c2)OCO3)=CC(c2cc(Cl)ccc2O)N1 (stereo not given),0,0,0,0,-,-
O=[N+]([O-])c1ccc2c(c1)C=CC2,-,-,0,-,-,-
CCCCCc1ccc(OCCCC[n+]2ccc(C)cc2)c(CCCCC)c1,0,35.0,0,0,0,?
O=C(O)C=C1CCN(c2ncc(C(F)(F)F)cc2Cl)CC1,43.1,0,0,0,0,0
O=C(Cc1ccc(OCc2ccccc2)cc1)NO,-,-,0,-,-,-
COc1cc(C(=S)N2CCOCC2)ccc1OC(=O)c1cccc(C)c1,48.5,0,0,0,0,0
COc1ccc(-c2cc(C(=O)NCCc3ccccc3)c3cc(C(C)C)ccc3n2)cc1,0,0,0,0,-,-
O=C(O)c1ccccc1Sc1ncnc2sc3c(c12)CCC3,43.3,0,0,0,0,0
NC(=O)CC(NC(=O)Cc1ccc(Br)cc1)c1ccc(N2CCCCCCC2)c([N+](=O)[O-])c1 (stereo not given),0,0,0,0,-,-
O=C(CNC(=O)c1ccc(F)cc1)c1ccc(Cl)cc1,43.4,0,0,0,0,0
COCc1c(C(=O)N/N=C/c2ccc(C)o2)nnn1-c1nonc1N,0,0,0,0,-,-
CCN(CC)/[N+]([O-])=N/OCOC(=O)c1ccccc1OC(C)=O,-,-,0,0,-,-
COc1ccc(C)cc1S(=O)(=O)N1CCC2(CC1)OCCN2S(=O)(=O)c1cccs1,66,0,0,0,?,0
Cc1c(NC(=S)NC(=O)c2cccc3ccccc23)cccc1C(=O)O,65.2,0,0,0,0,0
Cc1cccc(C)c1NC(=S)N1CCC(c2ccccc2)C1 (stereo not given),48.6,0,0,0,0,0
CCc1cccc2sc(NC(=O)C3CC3)nc12,42,0,0,0,0,?
COc1ccc(CN2CCC(C(=O)Nc3ccc(Oc4ccccc4)nc3)CC2)cc1F,72,0,0,0,0,?
COc1cc2nc(N3CCOCC3)nc(NC3CCN(C)CC3)c2cc1OC,-,-,0,-,-,-
SMILES,TRHR enhancer-1,TRHR agonist-1,TRPML1 ag,TRPML1 inh,TRHR enhancer-2,TRHR agonist-2
C[N+](C)(C)CCOC(N)=O,0,0,0,0,0,0
O=C(Nc1ccccc1C(=O)Nc1ccccc1)c1ccccc1F,48,0,0,0,?,0
C[C@@H](NC(=O)c1nc[nH]c1C(=O)OCc1ccccc1)c1ccccc1,0,0,0,0,-,-
CN1CC2(Cc3cc([N+](=O)[O-])ccc31)C(=O)OC(C)(C)OC2=O,-,-,0,-,-,-
C=CCNC(=O)c1c(N)n(-c2cccc(S(N)(=O)=O)c2)c2nc3ccccc3nc12,43.0,0,0,0,0,?
COc1cccc(NC(=O)CCSc2ccc(C)cc2)c1,0,0,0,0,-,-
